Source: PubChem BioAssay
D2 antagonist: antagonizes the human D2 dopamine receptor. 340,000 compounds, 2% hits. HEK293 TREx D2 cells, calcium flux, dopamine EC80. P14416. inhibition, % at 10 µM; in the data active means inhibition above about 30%; inactive means below that, where a call was filed
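Inhibition of EC80 dopamine-driven calcium flux, recorded kinetically, defines activity here; cells are a tetracycline-induced HEK293 T-REx line expressing force-coupled D2.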
D2 PAM-1: D2 dopamine receptor (human) potentiation. 340,000 compounds, 0.34% hits. P14416. potentiation, % at 10 µM. HEK293 T-REx D2, calcium flux, EC20 dopamine potentiation;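 active means potentiation over 3 SD above the plate norm, cut at about 30% in these data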
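Calcium flux readout, no-wash dye, 1 read/s. Inducible HEK293 Trex D2 line, overnight 30 C. Compound alone 180 s (agonist flags), then EC20 dopamine, another 180 s to score potentiation.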
D2 ag-1: agonists of human D2 dopamine receptor; 340,000 compounds, 0.53% hits; HEK293 T-REx D2 cells, calcium flux agonist mode; activation, % at 2 µM; P14416;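 active means activation over 3 SD above normal in the single-dose calcium agonist read, cut at about 30% in these data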
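Tetracycline-induced HEK293 Trex cells with D2 receptor force-coupled to calcium signaling, plated overnight at 30 C and loaded with no-wash calcium dye. Calcium flux read kinetically for 180 s after compound addition; responses flag agonists.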
D2 ag-2: activates the human D2 dopamine receptor | DiscoveRx PathHunter D2 beta-arrestin, luminescence, 90 min; 100% = 57 uM dopamine signal | 360,000 compounds, 0.084% hits | activation, % (test concentration not listed) | P14416; in the data active means activation above about 40%; inconclusive means between about 15% and that limit
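DiscoveRx PathHunter D2 beta-arrestin cells (2,100/well) attached overnight, then compound-stimulated 90 min at 37 C in HBSS/10 mM HEPES/0.1% Tween-20 buffer; beta-galactosidase complementation read by luminescence after 1 h at ambient temperature. Dopamine 57 uM final (EC100) as control.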
D2 PAM-2: potentiates the human D2 dopamine receptor allosterically. DiscoveRx D2 beta-arrestin cells, luminescence, 90 min; 100% = 57 uM dopamine signal. 360,000 compounds, 0.23% hits. potentiation, % (test concentration not listed). P14416; in the data active means potentiation above about 50%; inconclusive means mostly about 30% to 49%
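PathHunter D2 cells, attached overnight at 37 deg C, received compound in DMSO plus dopamine at EC20 (50 nM final) for 90 min at 37 deg C. Beta-arrestin recruitment was read as luminescence after 1 h with detection reagent at ambient temperature.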
D3 arrestin ag: D3 receptor agonism confirmed, beta-arrestin readout; shares compounds with D2 ag-1; DiscoveRx D3 beta-arrestin cells, luminescence, 90 min; Potency, µM (highest dose often 76.9 µM), most hits filed as activators; 2,300 compounds, 4% hits; AID 720506; further: nearly all actives have a fitted effect of over 70% in size
Target sequence (P35462 whole entry, looked up): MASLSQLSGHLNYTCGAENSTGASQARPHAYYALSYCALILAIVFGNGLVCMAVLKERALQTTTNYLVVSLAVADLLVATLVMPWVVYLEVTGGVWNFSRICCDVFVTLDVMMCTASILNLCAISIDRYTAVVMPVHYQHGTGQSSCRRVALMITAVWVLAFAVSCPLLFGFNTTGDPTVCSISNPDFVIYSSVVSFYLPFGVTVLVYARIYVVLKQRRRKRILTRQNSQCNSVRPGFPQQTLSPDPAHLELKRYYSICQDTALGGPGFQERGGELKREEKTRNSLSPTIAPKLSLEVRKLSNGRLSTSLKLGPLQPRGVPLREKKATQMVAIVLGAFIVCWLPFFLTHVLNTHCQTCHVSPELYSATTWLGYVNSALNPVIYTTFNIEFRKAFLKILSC
D2 ag-3: counter-screen for D3 agonists: human D2 dopamine receptor agonism | 2,300 compounds, 5.9% hits | DiscoveRx PathHunter D2 beta-arrestin, luminescence, 90 min; response scale: percent relative to full dopamine signal | shares compounds with D2 ag-1 | Potency, µM (titrated, usually from 76.9 µM), usual class: activators; further: nearly all actives have a fitted effect of over 70% in size
Each line names hits and unclear results; the compound was inactive in the other large screens (follow-up assays come after a bar, where shown). The list is not random: actives were taken first. Their share in the collection is about 2.4%. Unless noted, the call rests on the fitted dose curve; in most records, active means well fitted activation curve with a large enough effect; inconclusive means small, poorly fitted or top-dose-only effect; inactive means flat fitted curve, though single readings scatter.

Cc1cc(NCc2ccc(F)cc2)nc2cc(Cl)ccc12	none | D3 arrestin ag inactive | D2 ag-3 inactive
CC1=CC(C)C(/C=N/N=C(N)N)C(C)C1 (stereo unspecified)	none | D3 arrestin ag inactive | D2 ag-3 inactive
Clc1cccc(OCCN2CCN(CCOc3cccc(Cl)c3)CC2)c1	D2 antagonist 92.6, D2 ag-1 74.0, D2 ag-2 inconclusive | D3 arrestin ag inconclusive | D2 ag-3 inactive
Cc1ccc(CNC(=O)COCc2cc(-c3ccc4c(c3)OCO4)on2)cc1	none (no result: D2 antagonist, D2 ag-2, D2 PAM-2)
O=C(c1ccco1)N1CCN(Cc2cccnc2)CC1	D2 antagonist 31.2, D2 ag-1 70.0, D2 ag-2 inconclusive | D3 arrestin ag inconclusive | D2 ag-3 inconclusive
COCCn1c(C)cc(O)c(C(c2ccccc2OC)N2CCN(c3ccccc3)CC2)c1=O (stereo unspecified)	none (no result: D2 antagonist, D2 ag-2, D2 PAM-2)
CC1(c2ccccc2)NC(=O)N(CC(=O)Nc2ccc(S(=O)(=O)Nc3ncccn3)cc2)C1=O (stereo unspecified)	D2 antagonist 50.0, D2 ag-1 53.2 | D3 arrestin ag inactive | D2 ag-3 inactive
Cc1cc(NC(=O)NC(=O)c2cccc(OC(F)(F)C(F)F)c2)n[nH]1	none
CCC(=O)N1CCc2cc(S(=O)(=O)CCC(=O)Nc3ccc(OC)cc3)ccc21	none
Cn1c(NCC(O)c2ccccc2)nc2c1c(=O)n(Cc1ccc(Cl)cc1)c(=O)n2C (stereo unspecified)	none
CCCC12CN3CC(C)(CN(C1)C31C(=O)Nc3ccc(C)cc31)C2=O (stereo unspecified)	none
COc1ccccc1N1CCN(CCCNC(=O)Nc2ccccc2C)CC1	D2 antagonist 87 | D3 arrestin ag inactive | D2 ag-3 inactive
COc1ccccc1CNC(=O)c1ccc(N2CCCC2)c(NC(=O)NCc2ccccc2)c1	none (no result: D2 antagonist, D2 ag-2, D2 PAM-2)
COc1ccc2oc(C(=O)Nc3cccc(S(=O)(=O)N4CCOCC4)c3)c(C)c2c1	none | D3 arrestin ag inactive | D2 ag-3 inactive
O=C(CN1CCc2ccccc2C1)Nc1ccccc1N1CCCCCC1	none
O=C(Cn1cc(C(=O)c2cccs2)c2ccccc21)Nc1ccc(Br)cc1	none (no result: D2 antagonist, D2 ag-2, D2 PAM-2)
CSCCCN1CC[C@@H](N2CCN(c3ccccc3F)CC2)[C@H](O)C1	D2 antagonist 79.4, D2 ag-1 75.5, D2 ag-2 inconclusive | D3 arrestin ag inactive | D2 ag-3 inconclusive
COc1cc(CN2CCCCCC2)cc(OC)c1	none
O=C(c1ccco1)N1CCN(c2ccc(F)cc2)CC1	none
COc1cccc(CC(=O)OCC(=O)NC(C)c2ccc(F)cc2)c1 (stereo unspecified)	none | D3 arrestin ag inactive | D2 ag-3 inactive
O=C1C=C(c2cccc(CO)c2)C[C@@H](c2ccc(Cl)cc2)C1	D2 antagonist 52 | D3 arrestin ag inactive | D2 ag-3 inactive
OCC[C@H]1C[C@H](O)[C@@H](O)[C@@]2(OCCCc3ccccc32)O1	none | D3 arrestin ag inactive | D2 ag-3 inactive
Cc1cc(C)c(C)c(OCC(O)CN2CCN(c3ccccn3)CC2)c1 (stereo unspecified)	D2 antagonist 92, D2 ag-1 66, D2 ag-2 48 | D3 arrestin ag 4µM | D2 ag-3 4µM
CN1CCN(c2nc(-c3ccccc3Cl)nc3ccccc23)CC1	none
C/C(=N\NC(=O)CN1CCCCC1)c1ccccc1O	D2 antagonist 84.6, D2 ag-1 65.2 | D3 arrestin ag inactive | D2 ag-3 inactive
O=C(CCSc1nc(-c2ccco2)cc(C(F)(F)F)n1)N1CCN(c2ccccn2)CC1	D2 ag-1 52 | D3 arrestin ag inactive | D2 ag-3 inactive
COc1cccc2cc(C(=O)NCCc3c(C)[nH]c4ccc(Br)cc34)c(=O)oc12	none (no result: D2 antagonist, D2 ag-2, D2 PAM-2)
COc1cc(NC(=O)CCc2c(C)nc3nc(-c4cc(OC)cc(OC)c4)nn3c2C)cc(OC)c1	none (no result: D2 antagonist, D2 ag-2, D2 PAM-2)
COc1ccccc1NC(=O)NCCCN1CCN(c2cccc(Cl)c2)CC1	D2 antagonist 63, D2 ag-1 49 | D3 arrestin ag inactive | D2 ag-3 inactive
Cc1[nH]nc2c1C(c1cccs1)C1=C(CC(C)(C)CC1=O)N2 (stereo unspecified)	D2 antagonist 30.2, D2 ag-1 35.6 | D3 arrestin ag inactive | D2 ag-3 inactive
COc1ccc(-n2c(/C=C/c3ccccc3F)nc3cc(OC)c(OC)cc3c2=O)cc1Cl	none (no result: D2 antagonist, D2 ag-2, D2 PAM-2)
Cc1ccc(S(=O)(=O)NCCC(=O)NCCCSc2ccccc2)cc1	none | D3 arrestin ag inactive | D2 ag-3 inactive
COc1ccc(C2CC(=O)N(Cc3ccccc3)c3c2c(C)nn3-c2nc(C)cc(C)n2)c(OC)c1 (stereo unspecified)	none (no result: D2 antagonist, D2 ag-2, D2 PAM-2)
COc1ccc(CN2CCN(c3ncccn3)CC2)c(OC)c1	D2 antagonist 69, D2 ag-1 56, D2 ag-2 45 | D3 arrestin ag inconclusive | D2 ag-3 inconclusive
CC1(c2ccc(OC(F)F)cc2)NC(=O)N(CC(=O)Nc2cccnc2Cl)C1=O (stereo unspecified)	none | D3 arrestin ag inactive | D2 ag-3 inactive
CCOC(=O)N1CCN(CCCc2ccccc2)CC1	D2 antagonist 34.2 | D3 arrestin ag inactive | D2 ag-3 inactive
COC(=O)c1cc(CN2CCN(c3ccccc3)CC2)ccc1O	none | D3 arrestin ag inactive | D2 ag-3 inactive
CC(C)N(Cc1ccccc1)C(=O)/C=C/c1ccccc1[N+](=O)[O-]	none
Cc1cc(C)c(OCC(O)CN2CCN(c3ccccn3)CC2)c(C)c1 (stereo unspecified)	D2 antagonist 78, D2 ag-1 79, D2 ag-2 48, D2 PAM-2 inconclusive | D3 arrestin ag 0.079µM | D2 ag-3 10µM
CN(CCC(=O)Nc1ccc2c(c1)OCO2)Cc1ccccc1	none
CCOc1ccc(NC(=O)c2cc(S(=O)(=O)N3CCc4ccccc43)ccc2F)cc1	none (no result: D2 antagonist, D2 ag-2, D2 PAM-2)
CCC(=O)N1c2ccccc2CC1C(=O)NCCN1CCN(c2cc(Cl)ccc2C)CC1 (stereo unspecified)	none (no result: D2 antagonist, D2 ag-2, D2 PAM-2)
O=C(N1CCN(c2ccccc2)CC1)C(F)(F)C(F)F	none
COc1ccc(CC2CC(=O)N(c3ccc(C)cc3)C2=O)cc1 (stereo unspecified)	none
C=CCN=C1S/C(=C/c2ccc([N+](=O)[O-])cc2)C(=O)N1CC=C	none
CCOC(=O)c1cc(-c2ccc(F)cc2)n(CCC(=O)Nc2cc(OC)cc(OC)c2)c1C	none (no result: D2 antagonist, D2 ag-2, D2 PAM-2)
